Screens from PubChem BioAssay.
An excerpt weighted towards active compounds, which were near 3.6% of everything screened.
KKLEB cytotox = CF airway cell cytotoxicity counter-screen; hit rate 0.36% among 360,000; activity change (cytotoxicity), % at 5 µM; KKLEB CF airway cells viability, ATPlite luminescence, overnight; hits give low values; cells stimulated with P. aeruginosa culture filtrate;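 active = corrected activity change at or below -50% at 5 µM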
CF NFkB inh = blocks PAF-induced NF-kB reporter in cystic fibrosis cells | KKLEB NF-kB-GFP reporter, GFP fluorescence overnight | inhibition, % at 5 µM | hit rate 0.86% among 360,000;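 active = at least 50% inhibition at 5 µM, scaled per plate between neutral and stimulator controls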;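 note: PAF is a Pseudomonas aeruginosa culture filtrate used as stimulus; plate controls were PAF-stimulated DMSO wells for no effect and unstimulated DMSO wells for full effect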
Peg3 promoter = reduces Peg3 promoter-driven luciferase expression in HeLa; HeLa PEG-Prom luciferase reporter, luminescence, overnight; inhibition, % at 20 µM; hit rate 1.7% among 360,000; AID 588405;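 active = inhibition of at least 50% at 20 µM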
HSP90 inh = blocks HSP90-mediated luciferase refolding in reticulocyte lysate; Rabbit reticulocyte lysate, luciferase refolding luminescence, 3 h; inhibition, % at 5.6 µM; hit rate 0.91% among 290,000; AID 1789;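 active = inhibition above the screen-wide mean plus 3 SD, computed separately per campaign, cut at about 16% in these data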;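 note: 0% = DMSO wells and 100% = 60 µM geldanamycin wells; inhibitors lower the luminescence because luciferase stays unfolded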
Mdm2 MdmX PPI = human Mdm2/MdmX binding inhibition. hit rate 3% among 330,000. inhibition, % at 8 µM. O15151+Q00987. SaOS-2 split-luciferase Mdm2/MdmX complementation, luminescence;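 active = inhibition of at least 50% at 8 µM in the primary screen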
Target sequence (O15151 whole entry, looked up): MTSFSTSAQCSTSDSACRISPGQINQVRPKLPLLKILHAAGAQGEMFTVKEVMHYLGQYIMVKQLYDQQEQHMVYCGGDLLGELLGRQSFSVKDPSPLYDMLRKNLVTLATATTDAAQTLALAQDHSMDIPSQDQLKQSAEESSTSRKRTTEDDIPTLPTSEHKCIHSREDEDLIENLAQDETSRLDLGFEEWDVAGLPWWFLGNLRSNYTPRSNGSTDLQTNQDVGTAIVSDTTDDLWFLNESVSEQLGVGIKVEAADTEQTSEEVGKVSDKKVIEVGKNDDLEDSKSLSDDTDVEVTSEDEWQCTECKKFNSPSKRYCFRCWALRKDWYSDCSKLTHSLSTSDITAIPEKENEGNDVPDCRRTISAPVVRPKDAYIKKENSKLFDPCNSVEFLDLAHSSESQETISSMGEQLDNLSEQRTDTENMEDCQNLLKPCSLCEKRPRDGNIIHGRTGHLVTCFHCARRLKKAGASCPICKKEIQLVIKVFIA
Target sequence (Q00987 whole entry, looked up): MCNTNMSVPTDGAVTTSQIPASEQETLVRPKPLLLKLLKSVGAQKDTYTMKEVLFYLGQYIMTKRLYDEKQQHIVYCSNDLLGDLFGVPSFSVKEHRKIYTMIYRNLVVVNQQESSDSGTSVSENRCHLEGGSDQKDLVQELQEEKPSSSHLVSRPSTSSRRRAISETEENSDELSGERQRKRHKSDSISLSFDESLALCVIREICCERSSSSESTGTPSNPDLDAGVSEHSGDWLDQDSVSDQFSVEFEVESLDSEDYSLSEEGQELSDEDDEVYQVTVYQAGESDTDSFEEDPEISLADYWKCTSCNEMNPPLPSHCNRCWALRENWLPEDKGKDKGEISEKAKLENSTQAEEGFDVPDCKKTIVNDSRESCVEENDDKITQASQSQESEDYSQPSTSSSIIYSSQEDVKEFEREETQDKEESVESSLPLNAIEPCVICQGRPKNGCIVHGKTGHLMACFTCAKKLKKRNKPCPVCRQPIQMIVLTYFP
LGR2 antag = blocks bursicon-induced cAMP signaling via Drosophila LGR2 | HEK293 LGR2, CRE-luciferase, bursicon-stimulated, 4 h | inhibition, % at 9.99 µM | hit rate 0.35% among 380,000 | AID 720647;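 active = drop in luminescence signal, shown as inhibition above about 50% in the replicate tests, limit read from the data, passing the limit was not always enough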;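 note: agonist challenge used bursicon conditioned medium at about half maximal strength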
Mdm2-MdmX conf = confirmation of human Mdm2/MdmX interaction inhibitors; inhibition, % at 8 µM; AID 489028; Mdm2-MdmX binding, luminescent assay; shares compounds with Mdm2 MdmX PPI; hit rate 55% among 10,000; in the data active = inhibition above about 40%
FLuc counter = counter-screen for Mdm2/MdmX inhibitors: full-length luciferase | shares compounds with Mdm2 MdmX PPI | SaOS-2 full-length luciferase counterscreen, luminescence | inhibition, % at 8 µM | hit rate 77% among 6,200 | AID 504607;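 active = mean inhibition at 8 µM reaching about 37%, which flags the compound as non-specific, limit read from the data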;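 note: p53-null SaOS-2 cells with luciferase driven by a doxycycline-inducible promoter; compound on cells about two nights before reading with doxycycline added after day one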
Active calls of the source: *.

How did Cc1sc(NC(=O)c2ccco2)c(C(c2cccnc2)N2CCC(C)CC2)c1C (stereo not drawn) do in these assays?
KKLEB cytotox: -7; CF NFkB inh: 14; Peg3 promoter: 15; HSP90 inh: -2; Mdm2 MdmX PPI: 74*; Mdm2-MdmX conf: 76*; FLuc counter: 77*

How did COc1ccc(-n2ncc(N(C)n3cccc3)c(Cl)c2=O)cc1 do in these assays?
KKLEB cytotox: -7; CF NFkB inh: 4; Peg3 promoter: -201; HSP90 inh: 5; Mdm2 MdmX PPI: -66; LGR2 antag: -19

How did COCC(=O)N1[C@H](CO)[C@H]2c3ccccc3N(C(=O)NC(C)C)C[C@H]21 do in these assays?
LGR2 antag: -3

How did C[C@H]1CN([C@@H](C)CO)C(=O)c2cc(C#CCN(C)C)cnc2O[C@@H]1CN(C)C(=O)c1ccc2c(c1)OCO2 do in these assays?
LGR2 antag: -14

How did Oc1ccccc1N1CCN(c2ncnc3scc(-c4ccccc4)c23)CC1 do in these assays?
KKLEB cytotox: 1; CF NFkB inh: 36; Peg3 promoter: 59*; HSP90 inh: 0; Mdm2 MdmX PPI: 59*; LGR2 antag: 27; Mdm2-MdmX conf: 30

What do the screens show for `COc1ccc(S(=O)(=O)Nc2ccc3c(c2)C(=O)N([C@H](C)CO)C[C@@H](C)[C@H](CN(C)C(=O)Nc2ccc(F)cc2)OCCCC[C@H](C)O3)cc1`?
LGR2 antag: 30

Results for CC1CCCCN1C(=O)c1cc(-c2ccc3c(c2)OCO3)on1 (stereo not drawn) ?
KKLEB cytotox: 0; CF NFkB inh: 4; Peg3 promoter: -323; HSP90 inh: 7; Mdm2 MdmX PPI: -114; LGR2 antag: -59

How did C/C(CC(C)(C)C1CCCCC1)=N\NC(N)=S do in these assays?
KKLEB cytotox: 17; CF NFkB inh: -18; Peg3 promoter: 43; HSP90 inh: 14; Mdm2 MdmX PPI: 56*; LGR2 antag: 17; Mdm2-MdmX conf: 6

Results for C[C@@H]1CN([C@H](C)CO)C(=O)c2cc(C#CCc3ccccc3)cnc2O[C@@H]1CN(C)Cc1ccccc1 ?
LGR2 antag: 5

What do the screens show for `COc1ccc(S(=O)(=O)Nc2ccc3c(c2)C(=O)N([C@@H](C)CO)C[C@H](C)[C@H](CN(C)C(=O)NC2CCCCC2)OCCCC[C@H](C)O3)cc1`?
LGR2 antag: 0

Results for O=C(Nc1cccnc1)c1ccc([N+](=O)[O-])o1 ?
KKLEB cytotox: 16; CF NFkB inh: 19; Peg3 promoter: 40; HSP90 inh: 2; Mdm2 MdmX PPI: 20; LGR2 antag: 7

How did CCCNC(=O)Nc1ccc2c(c1)OC[C@H](C)N(CCC(F)(F)F)C[C@@H](C)[C@H](OC)CN(C)C2=O do in these assays?
LGR2 antag: -10

What do the screens show for `O=C(CCl)N1c2ccccc2CCc2ccccc21`?
KKLEB cytotox: -14; CF NFkB inh: 22; Peg3 promoter: 25; HSP90 inh: 0; Mdm2 MdmX PPI: 100*; LGR2 antag: 14; Mdm2-MdmX conf: 50*; FLuc counter: 12

What do the screens show for `CCOC(=O)c1[nH]c2ccc(OC)cc2c1NC(=S)N1CCN(c2ccccc2)CC1`?
KKLEB cytotox: 1; CF NFkB inh: -6; Peg3 promoter: -16; HSP90 inh: -6; Mdm2 MdmX PPI: 8; LGR2 antag: 12

How did Cc1ccccc1C1c2[nH]c3ccccc3c2C[C@H]2C(=O)N(C3CCN(Cc4ccccc4)CC3)CC(=O)N12 (stereo partly drawn) do in these assays?
KKLEB cytotox: -11; CF NFkB inh: 25; Peg3 promoter: 5; HSP90 inh: 5; Mdm2 MdmX PPI: 19; LGR2 antag: 9

How did COc1ccc(-n2nc(C(=O)NCC(=O)NC(C)C)c3ccccc3c2=O)cc1Cl do in these assays?
KKLEB cytotox: 2; CF NFkB inh: -2; Peg3 promoter: 2; HSP90 inh: -2; Mdm2 MdmX PPI: 9; LGR2 antag: 1

What do the screens show for `Cc1cccc(OCC(=O)NC(C)C(=O)N/N=C/c2c(OCc3ccccc3)ccc3ccccc23)c1` (stereo not drawn)?
KKLEB cytotox: -8; CF NFkB inh: -1; Peg3 promoter: -130; HSP90 inh: 2; Mdm2 MdmX PPI: 76*; LGR2 antag: -10; Mdm2-MdmX conf: 36; FLuc counter: 69*

How did COc1ccc2c(c1)c1nc3n(c(=O)c1n2CC(=O)Nc1cc(C)[nH]n1)CCS3 do in these assays?
HSP90 inh: 6; Mdm2 MdmX PPI: 67*; LGR2 antag: inconclusive; Mdm2-MdmX conf: 59*; FLuc counter: 101*

How did O=C(NC(Nc1ncc(S(=O)(=O)c2ccc([N+](=O)[O-])cc2)s1)(C(F)(F)F)C(F)(F)F)c1ccc(Cl)cc1 do in these assays?
KKLEB cytotox: -55*; CF NFkB inh: 50; Peg3 promoter: 42; HSP90 inh: 2; Mdm2 MdmX PPI: 97*; Mdm2-MdmX conf: 96*; FLuc counter: 30

How did FC(F)(F)c1cc(CCN2CCNC[C@@H]2c2ccccc2)cc(C(F)(F)F)c1 do in these assays?
KKLEB cytotox: 2; CF NFkB inh: -11; Peg3 promoter: 15; Mdm2 MdmX PPI: 31; LGR2 antag: 9

How did COc1cccc(-c2nnc(SC(C(=O)c3c[nH]c4ccccc34)c3ccccc3)n2C)c1 (stereo not drawn) do in these assays?
KKLEB cytotox: -13; CF NFkB inh: 10; Peg3 promoter: 53*; HSP90 inh: 1; Mdm2 MdmX PPI: 56*; LGR2 antag: 5; Mdm2-MdmX conf: 36

Results for CCOc1ccc(-c2csc(/C(C#N)=C\c3ccc(O)c([N+](=O)[O-])c3)n2)cc1 ?
KKLEB cytotox: -16; CF NFkB inh: 42; Peg3 promoter: 12; HSP90 inh: -2; Mdm2 MdmX PPI: 96*; LGR2 antag: 10; Mdm2-MdmX conf: 83*; FLuc counter: 52*

What do the screens show for `C[C@@H]1CN([C@@H](C)CO)C(=O)c2cccc(NC(=O)C3CCCCC3)c2O[C@@H]1CN(C)C`?
LGR2 antag: 7

How did O=C(c1ccc2c(=O)n3c(nc2c1)CCCCC3)N1CCN(c2ccccc2)CC1 do in these assays?
KKLEB cytotox: -5; CF NFkB inh: 1; Peg3 promoter: 8; HSP90 inh: -2; Mdm2 MdmX PPI: 20; LGR2 antag: 1

How did COc1ccc(CN(C)C[C@@H]2Oc3ccc(NC(=O)Nc4c(C)noc4C)cc3CC(=O)N([C@H](C)CO)C[C@@H]2C)cc1 do in these assays?
LGR2 antag: 19

What do the screens show for `CCOC(=O)c1c(C)[nH]c(C(=O)OCC(=O)Nc2cc(Cl)ccc2OC)c1C`?
KKLEB cytotox: -40; CF NFkB inh: 38; Peg3 promoter: 39; HSP90 inh: 6; Mdm2 MdmX PPI: 28

How did CCOc1ccc(N(CC(=O)Nc2ccccc2C)S(=O)(=O)c2c(C)noc2C)cc1 do in these assays?
KKLEB cytotox: -12; CF NFkB inh: 16; Peg3 promoter: 6; HSP90 inh: 3; Mdm2 MdmX PPI: 56*; LGR2 antag: 3; Mdm2-MdmX conf: 57*; FLuc counter: 57*

What do the screens show for `CCOc1ccc(N(C)S(=O)(=O)c2ccc(-c3cc(C)no3)s2)cc1`?
KKLEB cytotox: -12; CF NFkB inh: -5; Peg3 promoter: 35; HSP90 inh: 2; Mdm2 MdmX PPI: 61*; LGR2 antag: 1; Mdm2-MdmX conf: 53*; FLuc counter: 84*
